The structures appear in SMILES notation.
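Further: KINOMEscan kinase panel screen.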

In the assay the test system is CAMK2B. The following applies: concentration: 1 μM, replicates: in singlicate; n = 1.
For `Cc1ccc(NC(=O)Nc2ccc(Cl)c(C(F)(F)F)c2)cc1-c1ccc(C(=O)Nc2ccncc2)cc1` [GSK1398470], the “%Inh” value is given as 4%. Under `FC(F)(F)c1ccccc1-c1cc(-c2c[nH]nc2-c2ccccn2)ccn1` [GW679396] stands 0%; under `COC(=O)c1cccc(NC(=O)NC2CCN(c3ccnc(Nc4ccc(F)cc4)n3)C2)c1` (centres unmarked) [GSK1379725], 0%; under `Fc1ccc(-c2nn3cccc(F)c3c2-c2ccncc2)cc1` [GW475620], 0%.

`Cc1ccc(NC(=O)Nc2ccc(Cl)cc2)cc1-c1ccc(C(=O)Nc2ccncc2)cc1` [GSK1398472]: the “%Inh” value is 0%.

As to `COC(=O)C(Cc1ccccc1)NC(=O)NC1CCN(c2ccnc(Nc3ccc(F)cc3)n2)C1` (centres unmarked) [GSK1379714], the “%Inh” value worked out at 0%. Under `COc1ccc(Nc2nccc(NCCNC(=O)Nc3cc(C)ccc3C)n2)cc1` [GSK1379899] stands 0%; under `Fc1ccc(-c2nc3n(c2-c2ccncc2)CCS3)cc1` [GI98581], 0%.

Take `CC(=O)c1cccc(NC(=O)NC2CCN(c3ccnc(Nc4ccc(F)cc4)n3)C2)c1` (centres unmarked) [GSK1379710]: the “%Inh” value stood at 0%. Turning to `Cc1ccc(-c2nc(Nc3ccncc3)c3ccccc3n2)s1` [GSK189015], the “%Inh” value was determined as 0%. Next, `O=c1cc(N2CCOCC2)nc2n(Cc3cccc(Cl)c3Cl)c3ccccc3n12` [GSK2299009]: 0%; `Cc1ccccc1Cn1ccn2c(=O)cc(N3CCOCC3)nc12` [GSK2269905]: 0%. For `O=C(Nc1n[nH]c2nc(-c3cccs3)c(Br)cc12)C1CCCC1` [SB-743341], the “%Inh” value was 12%.

Turning to `Cn1cncc1-c1cc2c(Nc3ccc(OCc4ccccc4)cc3)ncnc2cn1` [GW281179], the “%Inh” value is recorded as 0%.

These data come from paper PMC5540273 (PLoS ONE, 2017).
